# Molecular target: ParRC(pCW3) (Clostridium perfringens plasmid pCW3, UniProt Q1PLJ8 1-87)
# Test: SPR; high values mean tight binding
# Conditions: protein: recombinant; tags: C-terminal His6; chain copies: 4; label: 3' 20-nt overhang of comp strand annealed to immobilized 5'-biotin ReDCaT linker; dsDNA, one strand shown
row,Sequence,binding signal
1,ACAATTTTACATAATAGAAAGGATTGATAA,4.3 RU
2,CATAAACATCACAATTTTACGTAATTTAGA,348 RU
3,GTAATTTAGATTTTGCAAGTAAAAAACATC,42.6 RU
4,AAACATCACAATTTTACGGAAAATGCTTGA,282 RU
5,ATTTTACGGAAAATGCTTGATTTAGATTGA,9.2 RU
6,AATATAAAAACATAAACATCACAATTTTAC,155 RU
7,AATTAAAAACATCACAATTTTACGTAATGA,256 RU
8,AAAAAACATCACAATTTTACATAATAGAAA,311 RU
9,ATCACAATTTTACGTAATGACAGTTTGTTG,54.7 RU
10,ACAATTTTACGTAATTTAGATTTTGCAAGT,48.4 RU
11,TTTTGCAAGTAAAAAACATCACAATTTTAC,217 RU
12,AAAATGAAAAAAACATCACAATTTTACGGA,250 RU
13,AATTTTACATAATAGAAAGGATTGATAAAA,3.1 RU

# Reference: article PMC9426499
